Source: PubChem BioAssay (National Center for Advancing Translational Sciences (NCATS))
TDP1 cell CPT: DT40-hTDP1 cell growth loss with CPT. chicken DT40 Tdp1-/-;hTDP1 cells + 20 nM CPT, ATP luminescence, 48 h. Potency, µM (series often up to 46.2 µM), without a hit: at the top dose activity change, negative = growth inhibition, usual class: inhibitors. 420,000 tested, 12% active. AID 686979; note: potency is the fitted concentration of half-maximal effect; nearly all actives have a fitted effect of over 55% in size
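Chicken DT40 Tdp1-/- cells stably complemented with human TDP1 were seeded at 400 cells/well in medium containing 20 nM camptothecin, exposed to pin-transferred compounds, and grown at 37 °C for at least 48 hr. Viability was read as ATP luminescence.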
IL-1B inflam inh: inhibitors of inflammasome signaling (IL-1 beta secretion). 360,000 tested, 4.7% active. activity change, % at 57.5 µM. THP-1 LPS/ATP IL-1B secretion, AlphaLISA, 16 h; stronger effect = lower value. AID 743279; in the data active = activity change below about -50%; inconclusive = mostly about -30% to -49%
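Secreted IL-1B measured by AlphaLISA bead assay after 16 h compound exposure of THP-1 cells; compounds (final up to 57.5 uM) added 1 h before LPS (250 ng/mL) and ATP (1.25 mM) stimulation; lower signal means less secretion.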
TDP1 cell noCPT: qHTS for Inhibitors of human tyrosyl-DNA phosphodiesterase 1 (TDP1): qHTS in cells in absence of CPT. DT40 Tdp1-/- hTDP1 cells, no CPT, ATP luminescence, 48 h. Potency, µM (highest dose often 46.2 µM), without a hit: top-dose activity change, negative = growth inhibition, actives largely listed as inhibitors. 420,000 tested, 15% active; note: potency is the fitted concentration of half-maximal effect; nearly all actives have a fitted effect of over 55% in size
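DT40 Tdp1-/-;hTDP1 cells, no CPT (DMSO vehicle only), 400 cells/well; compounds pin-transferred; ≥48 hr, 37 °C; CellTiter-Glo 30 min RT dark, luminescence read.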
Six1-Eya2 inh: inhibitors of human Six1/Eya2 interaction; Q15475+O00167; AlphaScreen GST-Six1/His-Eya2 binding, biochemical; stronger effect = lower value; activity change, % (no concentration beside the values); 360,000 tested, 0.56% active; AID 651725; in the data active = activity change below about -65%; inconclusive = mostly about -30% to -63%
Target sequence (O00167 whole entry, looked up): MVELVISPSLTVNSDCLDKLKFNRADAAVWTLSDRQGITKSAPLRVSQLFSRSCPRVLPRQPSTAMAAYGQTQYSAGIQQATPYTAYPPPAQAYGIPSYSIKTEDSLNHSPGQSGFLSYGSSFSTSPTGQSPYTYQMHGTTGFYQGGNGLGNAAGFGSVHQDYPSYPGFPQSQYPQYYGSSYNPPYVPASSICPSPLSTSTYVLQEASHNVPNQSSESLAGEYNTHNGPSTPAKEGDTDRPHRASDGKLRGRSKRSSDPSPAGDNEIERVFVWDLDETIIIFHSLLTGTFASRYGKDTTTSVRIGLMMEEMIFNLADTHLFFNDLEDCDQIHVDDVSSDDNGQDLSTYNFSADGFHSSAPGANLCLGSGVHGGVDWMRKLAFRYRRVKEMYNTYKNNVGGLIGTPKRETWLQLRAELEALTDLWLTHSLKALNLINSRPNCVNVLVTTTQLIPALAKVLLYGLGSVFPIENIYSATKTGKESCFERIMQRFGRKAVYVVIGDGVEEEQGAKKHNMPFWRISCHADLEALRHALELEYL
Target sequence (Q15475 whole entry, looked up): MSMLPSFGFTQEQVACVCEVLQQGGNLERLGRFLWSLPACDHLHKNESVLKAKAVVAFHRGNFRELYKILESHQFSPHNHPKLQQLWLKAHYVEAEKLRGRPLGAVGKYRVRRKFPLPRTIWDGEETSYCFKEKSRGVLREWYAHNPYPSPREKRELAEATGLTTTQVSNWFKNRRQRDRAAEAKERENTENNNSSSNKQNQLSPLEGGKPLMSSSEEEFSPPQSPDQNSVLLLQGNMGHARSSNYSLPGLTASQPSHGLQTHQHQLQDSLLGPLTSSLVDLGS
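Homogeneous AlphaScreen proximity assay pairing GST-Six1 with His-tagged Eya2 (added as 5X mix: 250 nM and 500 nM) in 50 mM Tris pH 8.0, 300 mM NaCl, 1 mM TCEP. Glutathione donor and nickel acceptor beads; 1 h, 37 °C, dark.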
TDP1 inh: inhibitors of human tyrosyl-DNA phosphodiesterase TDP1 | Q9NUW8 | Potency, µM (top dose mostly 130 µM), without a hit: at the highest dose activity change, negative = inhibition, usual class: inhibitors | recombinant TDP1, AlphaScreen DNA substrate cleavage | 350,000 tested, 0.28% active; note: potency is the fitted concentration of half-maximal effect; nearly all actives have a fitted effect of over 40% in size
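AlphaScreen read-out: signal falls as enzyme removes the 3' tyrosine-FITC from a 5'-biotinylated DNA oligo (15 nM, 5 min, RT). Enzyme was E. coli-made recombinant Tdp1 at 1 nM, exposed to compound for 15 min beforehand; beads 10 ug/ml, 10 min.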
CtBP-E1A inh: CtBP/E1A binding inhibition | AlphaScreen GST-E1A/His-CtBP binding, 1536-well; stronger effect = lower value | activity change, % (test concentration not listed) | 340,000 tested, 0.49% active | AID 651724; in the data active = activity change below about -65%; inconclusive = mostly about -30% to -63%
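AlphaScreen with 125 nM GST-E1A and 125 nM His-CtBP (5X stocks) in Tris pH 8.0, 300 mM NaCl, BSA, Tween 20, TCEP. Compounds preincubated 2 h at 37 deg C, then glutathione donor/nickel acceptor beads added for 1 h at 37 deg C in dark.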
* marks the source's active call; other numbers are inactive results; ? = inconclusive; . = no result shown. Rows were chosen to be rich in hits. Some 18% of all compounds tested hit in one or more screens of this group. Unless noted, calls come from the whole dose curve; as a rule, active = well fitted curve in the direction sought with a large enough effect; inconclusive = small, poorly fitted or top-dose-only effect, or another doubt; inactive = no such curve, though single readings can be large; an effect the other way counts as inactive or inconclusive. % is set by controls: 0 for no effect and ±100 for the full control effect.

SMILES	TDP1 cell CPT	IL-1B inflam inh	TDP1 cell noCPT	Six1-Eya2 inh	TDP1 inh	CtBP-E1A inh
O=C(c1cc2cc([N+](=O)[O-])ccc2oc1=O)n1cccn1	-6%	?	?	-9	-3%	-1
CCn1c(CNC(=O)c2ccccc2F)nnc1SCCOc1ccccc1	?	32	-20%	9	5%	29
O=[N+]([O-])c1ccc(S(=O)(=O)N2CCN(Cc3c[nH]c4ccccc34)CC2)cc1	?	3	?	-6	1%	-8
CCc1noc(C)c1C(=O)N1CCCC(C(=O)c2cc(F)ccc2OC)C1 (configuration not stated)	-25%	17	?	-3	2%	.
CC1CCN(c2nc3c(N)ncnc3n2[C@@H]2O[C@H](CO)[C@@H](O)[C@H]2O)CC1	-8%	-8	-6%	-21	.	3
CC(c1ccccc1)N1C(=O)CC(Sc2ncccc2C(=O)O)C1=O (configuration not stated)	-4%	17	-3%	1	0%	8
Cc1cccc(C)c1NC(=O)C1(C)CN(S(C)(=O)=O)CC(=O)N1CCc1ccc(O)cc1 (configuration not stated)	27%	-22	9%	1	.	-7
Cc1ccsc1/C=N\NC(=O)Cn1nnc2ccccc21	?	12	18µM*	-8	-3%	-16
CC(C)C[C@H](NC(=O)c1nc[nH]c1C(=O)NCc1ccc(CNC(=O)OC(C)(C)C)cc1)C(=O)OC(C)(C)C	26µM*	-24	16µM*	-6	.	-4
COc1ccc(NC(=O)C(=O)c2cn(CC(=O)N3CCCC3)c3ccccc23)cc1	0.41µM*	125	0.23µM*	-12	6%	-21
Cc1occc1-c1nnc(SCCCC(=O)c2ccc(F)cc2)n1C	18µM*	-30	16µM*	6	-5%	-3
CCOC(=O)CSc1nc2ccc(NC(=O)COc3ccccc3)cc2s1	?	.	-19%	.	-3%	.
Cc1cc(NCCCN2CCOCC2)n2nc(C)c(-c3ccccc3)c2n1	16µM*	-14	16µM*	-21	1%	-11
Cc1ccc(C(=O)C(C)OC(=O)C2=COCCO2)cc1C (configuration not stated)	-19%	0	-19%	0	8%	-3
COc1cc2nc(N3CCCN(C)CC3)nc(NC3CCN(C)C3)c2cc1OC (configuration not stated)	13µM*	.	18µM*	.	.	.
Cc1ccc(S(=O)(=O)CCC(=O)Nc2nc(-c3cccnc3)cs2)cc1	15µM*	-10	?	1	-3%	6
COc1ccc(C)cc1NC(=O)CN1CCN(S(=O)(=O)c2ccc(C(C)C)cc2)CC1	?	-17	16µM*	-1	3%	-3
CCOc1ccccc1C(=O)NCC(=O)NCCCc1ccccc1	6%	-11	-11%	0	0%	6
O=C(Nc1ccccc1-c1nc2ccccc2s1)c1cc(Cl)cc(Cl)c1	-1%	.	-14%	.	0%	.
C=CCn1c(NCc2ccccc2O)nc2ccccc21	?	-13	?	-9	.	4
COc1ccc(C2CC(c3cccs3)=NN2C(=O)c2ccccc2)cc1OC (configuration not stated)	1%	-23	-22%	-18	.	-3
O=C1NC(Cc2c[nH]c3ccccc23)C(=O)N1Cc1ccc(CN2C(=O)NC(Cc3c[nH]c4ccccc34)C2=O)cc1 (configuration not stated)	?	-14	23µM*	-17	3%	-17
OC[C@@H]1CN(Cc2ccc(-c3ccccc3)cc2)C[C@H](n2cnc3c(NCc4ccc(F)cc4)ncnc32)O1	4.1µM*	-7	3.7µM*	-13	.	-16
